# Results filed as inconclusive are left out.
# Assay: cytotoxicity in CCRF-CEM lymphoblastic leukemia cells – cell-based, CellTiter-Glo ATP luminescence, 8/24/48 h, dry powder, HRAS target identification, dose response (AID 720607)
# Details: CCRF-CEM viability, 8-48 h, 8 h series, top conc, at 35 µM, stronger effect = lower value
row,SMILES,activity change
1,C#CCCCC(=O)NCCOCCOCCOc1ccc(N(C(=O)CCl)C(C(=O)NCCc2ccccc2)c2cccs2)cc1Cl (configuration not stated),-87.7%
2,COC(=O)c1ccc([C@@H]2c3[nH]c4ccccc4c3C[C@@H](C(=O)OC)N2C(=O)CCl)cc1,-77.8%
3,Cc1onc(C(=O)N2CCN(C(c3ccc(Cl)cc3)c3ccc(Cl)cc3)CC2)c1[N+](=O)[O-],-63.7%
4,CC(C)(C)OC(=O)NCCOCCOCCOc1ccc(N(C(=O)CCl)C(C(=O)NCCc2ccccc2)c2cccs2)cc1Cl (configuration not stated),-88.9%
5,COc1ccc(N(C(=O)CCl)C(C(=O)NCCc2ccccc2)c2cccs2)cc1Cl (configuration not stated),-85.7%
6,Cc1onc(C(=O)N2CCN(C(c3ccncc3)c3ccncc3)CC2)c1[N+](=O)[O-],-2.67%

# Same assay, conditions: CCRF-CEM viability, 8-48 h, 24 h series, top conc, at 35 µM, stronger effect = lower value
row,SMILES,activity change
1,C#CCCCC(=O)NCCOCCOCCOc1ccc(N(C(=O)CCl)C(C(=O)NCCc2ccccc2)c2cccs2)cc1Cl (configuration not stated),-97.5%
2,COC(=O)c1ccc([C@@H]2c3[nH]c4ccccc4c3C[C@@H](C(=O)OC)N2C(=O)CCl)cc1,-98.1%
3,Cc1onc(C(=O)N2CCN(C(c3ccc(Cl)cc3)c3ccc(Cl)cc3)CC2)c1[N+](=O)[O-],-96.7%
4,CC(C)(C)OC(=O)NCCOCCOCCOc1ccc(N(C(=O)CCl)C(C(=O)NCCc2ccccc2)c2cccs2)cc1Cl (configuration not stated),-98.2%
5,COc1ccc(N(C(=O)CCl)C(C(=O)NCCc2ccccc2)c2cccs2)cc1Cl (configuration not stated),-98%
6,Cc1onc(C(=O)N2CCN(C(c3ccncc3)c3ccncc3)CC2)c1[N+](=O)[O-],-2.69%
